# Test results as given in PubChem BioAssay (NCI).
# Compounds without any hit were thinned out: in the full panel of roughly 79,000, 15% have a hit. Unmarked numbers belong to inactive results. Activity calls are given as the source filed them. No stated cut-off is given here; in the data, active means growth inhibition above about 70%; inactive means the rest.
# How the values were obtained:
# [1] = NCI Yeast Anticancer Drug Screen. Data for the rad50 strain (AID 155);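 further: 0% = growth of vehicle-only cultures of the same strain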; conditions: S. cerevisiae rad50 strain growth inhibition, hits give high values
# Method in brief: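 Compounds were tested on a yeast strain with an engineered DNA damage repair alteration; the reported value is growth inhibition normalised to vehicle treatment.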
# [2] = NCI Yeast Anticancer Drug Screen. Data for the mec2-1 strain (AID 157); conditions: S. cerevisiae mec2-1 strain, hits give high values
# Method in brief: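 Strain: mec2-1 (DNA repair/cell cycle alteration). Compound exposure, then growth measured; inhibition expressed relative to vehicle.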
# [3] = NCI Yeast Anticancer Drug Screen. Data for the sgs1 mgt1 strain (AID 161);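 further: 0% = growth of cultures given vehicle only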; conditions: S. cerevisiae sgs1 mgt1 strain, hits give high values
# Method in brief: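 Genetically altered yeast, compound exposure, growth inhibition relative to vehicle.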
# [4] = NCI Yeast Anticancer Drug Screen. Data for the cln2 rad14 strain (AID 165);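 further: 0% = growth equal to vehicle treated cultures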; conditions: S. cerevisiae cln2 rad14 strain, hits give high values
# Method in brief: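 Compounds are applied to the cln2 rad14 yeast strain, and growth is then compared with that of vehicle-treated cultures to give inhibition.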
# [5] = NCI Yeast Anticancer Drug Screen. Data for the bub3 strain (AID 167); conditions: S. cerevisiae bub3 mutant strain, hits give high values
# Method in brief: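 Growth of a checkpoint-deficient yeast mutant is measured after compound exposure. Values represent inhibition relative to vehicle.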
# [6] = NCI Yeast Anticancer Drug Screen. Data for the mlh1 rad18 strain (AID 175); conditions: S. cerevisiae mlh1 rad18 strain growth inhibition, hits give high values
# Method in brief: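 Read-out is yeast growth inhibition, calculated against vehicle-only controls. The compound was applied to a strain engineered with DNA damage repair alterations.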
# [7] = at 5.0 µM (retest, dose inferred, filed as 0.5)
# [8] = at 50.0 µM (retest, dose inferred, filed as 5.0)
Structure (SMILES),"growth inhibition [1, 7]","growth inhibition [1, 8]",growth inhibition ([1]; at 50.0 µM),"growth inhibition [2, 7]","growth inhibition [2, 8]",growth inhibition ([2]; at 50.0 µM),"growth inhibition [3, 7]","growth inhibition [3, 8]",growth inhibition ([3]; at 50.0 µM),"growth inhibition [4, 7]","growth inhibition [4, 8]",growth inhibition ([4]; at 50.0 µM),"growth inhibition [5, 7]","growth inhibition [5, 8]",growth inhibition ([5]; at 50.0 µM),"growth inhibition [6, 7]","growth inhibition [6, 8]",growth inhibition ([6]; at 50.0 µM)
CCCCCc1[nH]nc(C(=O)OC)c1N=NN1CCOCC1,43%,98% (active),99.2% (active),91% (active),99% (active),99.6% (active),62%,99% (active),99.5% (active),68%,99% (active),99.5% (active),81% (active),99% (active),99.4% (active),89% (active),99% (active),99.5% (active)
BrC(Br)=C1C(=C(Br)Br)C(Br)C1Br (configuration not stated),31%,69%,61.6%,-10%,59%,77.4% (active),72% (active),94% (active),83.8% (active),19%,53%,55%,18%,66%,73% (active),40%,71% (active),71.6% (active)
c1ccc(CCN(Cc2nc3ccccc3[nH]2)Cc2nc3ccccc3[nH]2)cc1,3%,90% (active),94.7% (active),-3%,92% (active),93.2% (active),-3%,90% (active),96% (active),-12%,93% (active),82.6% (active),0%,95% (active),89.2% (active),-3%,91% (active),95.5% (active)
CN(C)/N=N/c1nc(Cc2ccccc2)[nH]c1C(N)=O,98% (active),98% (active),98.5% (active),16%,99% (active),94.6% (active),38%,99% (active),99.2% (active),29%,99% (active),92.9% (active),67%,99% (active),96.5% (active),99% (active),99% (active),98.8% (active)
O=C1c2cccc3cccc(c23)C1(Br)Br,36%,99% (active),68%,20%,99% (active),23.4%,45%,98% (active),70.8% (active),37%,95% (active),56.1%,26%,97% (active),55.6%,54%,99% (active),67.8%
CC(=O)N1c2ccccc2Sc2ccc(C(=O)CCl)cc21,14%,79% (active),95.7% (active),19%,95% (active),95.7% (active),15%,91% (active),93.9% (active),9%,50%,81.2% (active),8%,91% (active),95.8% (active),30%,94% (active),94.7% (active)
O=C1OC(=O)C2C1C1(c3ccccc3)OC2(c2ccccc2)c2c(Br)c(Br)c(Br)c(Br)c21 (configuration not stated),23%,99% (active),98.8% (active),25%,100% (active),99.4% (active),15%,99% (active),99.2% (active),18%,99% (active),98.6% (active),2%,99% (active),98.7% (active),38%,99% (active),98.2% (active)
NC(=O)c1cccn1Cc1ccccc1SSc1ccccc1Cn1cccc1C(N)=O,32%,98% (active),89.5% (active),31%,99% (active),95.7% (active),47%,99% (active),94.2% (active),16%,98% (active),90.9% (active),24%,99% (active),92.8% (active),21%,98% (active),94.4% (active)
CCCCCCCCCCC(=O)CC(=O)c1c(O)cccc1O,-14%,-1%,1.9%,-11%,5%,-0.35%,10%,5%,2.4%,0%,12%,-37.5%,12%,17%,-1.95%,-16%,16%,1.5%
CN1C(OCc2ccccc2)c2c(ccc3c2OCO3)C2C=Cc3cc4c(cc3C21)OCO4 (configuration not stated),47%,99% (active),92.8% (active),39%,99% (active),93.2% (active),96% (active),100% (active),93% (active),89% (active),98% (active),92.7% (active),93% (active),99% (active),91.8% (active),96% (active),99% (active),91.1% (active)
CN1CCS(=O)(=O)C1=O,3%,87% (active),90.3% (active),2%,93% (active),95.8% (active),1%,75% (active),42.8%,10%,54%,86.3% (active),5%,94% (active),98% (active),1%,63%,93.2% (active)
CCOc1ccc2nc(NC(=O)c3c/c(=N\NC(=O)C[N+](C)(C)C)c4ccc(O)cc4o3)sc2c1,57%,64%,99.3% (active),28%,53%,99.6% (active),33%,65%,99.3% (active),13%,61%,98.6% (active),62%,62%,99.3% (active),41%,52%,99.2% (active)
C#CCn1cnc2c(N)ncnc21,-1%,-11%,6.75%,3%,-8%,15.8%,5%,-13%,28.4%,3%,-6%,84.2% (active),-4%,-16%,-6.65%,2%,-14%,7.3%
CCCCCc1cccc(CC(=O)OCC)n1,-161%,-149%,-14.7%,-50%,-57%,-15.3%,-66%,-69%,-12.7%,-58%,-80%,26.9%,-66%,-42%,-12.3%,-127%,-132%,-6.15%
Cc1ccc(-n2cc(-c3ccc(Cl)cc3)c3c(NN)ncnc32)cc1,-20%,30%,85.7% (active),-11%,65%,87.6% (active),-8%,61%,87.5% (active),-20%,37%,90.3% (active),-19%,53%,87.7% (active),-14%,65%,76.6% (active)
CC(C)(C)c1c2c(c(C(C)(C)C)c3c1OCN(Cc1ccccc1)C3)OCN(Cc1ccccc1)C2,4%,12%,54.1%,0%,-13%,9.25%,-2%,-19%,71.7% (active),-15%,-38%,17.6%,-5%,18%,11.7%,-10%,1%,41.5%
CC(=O)O[C@H]1[C@@H]2CC(C)(C)CC2=C(C=O)C2(C=O)CC12C (some centres not stated),40%,99% (active),99.5% (active),65%,100% (active),99.5% (active),62%,99% (active),99.7% (active),37%,99% (active),99.2% (active),54%,99% (active),46.8%,55%,99% (active),99.7% (active)
CCOc1cc(C(c2ccc(N(C)C)cc2)c2ccc(N(C)C)cc2)ccc1O,-1%,26%,36.2%,-1%,52%,44.8%,0%,54%,74.2% (active),2%,52%,84.1% (active),8%,79% (active),79.4% (active),0%,42%,59.5%
O=S(=O)(CC(Br)Br)c1ccccc1,13%,99% (active),99.5% (active),18%,100% (active),98.5% (active),3%,99% (active),41%,7%,99% (active),74.8% (active),34%,99% (active),99.5% (active),11%,99% (active),30.9%
